Laboratory results as given in PubChem BioAssay.

Tests used:
[1] = test system: Human papillomavirus type 1a protein E7 (residues 44-93); test: HPV1a E7 fragment binders on microarrays, primary screen, biochemical, small-molecule microarray, residues 44-93, 635 nm fluorescence (AID 1108); settings: small-molecule microarray binding, fluorescence 635 nm; higher = more signal;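 also: E7 fragment applied at 1 µg/mL in TBST for 1 h at 4 C; score combines spot fluorescence with its signal to noise ratio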
[2] = modulators of HCV replicon luciferase signal, primary screen, HCV replication inhibitor project, Huh7 cells, luciferase reporter (AID 1109); settings: 48 h, higher = more signal;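 also: huh7 hepatoma cells harbouring a luciferase neomycin HCV replicon reporter; luciferase luminescence as measure of HCV replicon replication; test concentration not given here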
[3] = biological target: Left-right determination factor 2 (Homo sapiens) (UniProt O00292); test: LEFTY2 binders on small-molecule microarrays, primary screen, biochemical, small-molecule microarray, 635 nm fluorescence scan (AID 1110); settings: LEFTY2 binding, higher = more signal
Left-right determination factor 2 (Homo sapiens), sequence (O00292 whole entry, looked up): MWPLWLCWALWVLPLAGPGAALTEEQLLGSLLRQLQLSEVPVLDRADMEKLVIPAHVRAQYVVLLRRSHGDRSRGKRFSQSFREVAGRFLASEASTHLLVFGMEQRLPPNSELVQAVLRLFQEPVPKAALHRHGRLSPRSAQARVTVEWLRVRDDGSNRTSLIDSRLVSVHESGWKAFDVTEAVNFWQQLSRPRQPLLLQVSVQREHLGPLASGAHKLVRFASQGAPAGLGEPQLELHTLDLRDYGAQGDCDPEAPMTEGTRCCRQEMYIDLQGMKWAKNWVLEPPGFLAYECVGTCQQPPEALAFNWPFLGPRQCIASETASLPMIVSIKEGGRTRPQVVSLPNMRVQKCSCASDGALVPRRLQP

[4] = biological target: Calmodulin-1 (Homo sapiens) (UniProt P0DP23); test: CALM1 binders on microarrays, EGTA buffer, profiling panel, biochemical, small-molecule microarray, Cy5-labelled CALM1 (AID 1111); settings: Cy5-CALM1 binding fluorescence, higher = more signal;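 also: labelled calmodulin applied in Tris saline Tween buffer holding calcium plus EGTA and DTT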
[5] = biological target: Calmodulin-1 (Homo sapiens) (UniProt P0DP23); test: calcium-bound CALM1 binders on microarrays, profiling panel, artefact control for SMM control-protein annotation, biochemical, small-molecule microarray, Cy5-labelled CALM1, plus calcium (AID 1112); settings: Cy5-CALM1 binding fluorescence, higher = more signal;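 also: score merges spot fluorescence with signal to noise from triplicate slides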
[6] = small-molecule microarray binders of probe aWnt5a, primary screen, biochemical, biotinylated probe, 635/667 nm fluorescence (AID 1113); settings: higher = more signal;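 also: score merges 667 nm fluorescence intensity with signal-to-noise per printed feature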
[7] = small-molecule microarray binders of probe aShh, primary screen, biochemical, biotinylated probe, 635/667 nm fluorescence (AID 1114); settings: higher = more signal;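 also: probe is biotin-labelled aShh protein from a stem cell growth factor screen; measures binding of labelled protein to compounds printed on the slide; score merges feature fluorescence at 667 nm with signal-to-noise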
[8] = small-molecule microarray binders of probe aNog, primary screen, biochemical, biotinylated probe, 635/667 nm fluorescence (AID 1115); settings: higher = more signal;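 also: probe is biotinylated aNog protein used at 0.15 µg/mL for 1 h at 4 C; z-score combines 667 nm fluorescence of each spot with its signal to noise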
[9] = biological target: Torsin-1A-interacting protein 1 (Homo sapiens) (UniProt Q5JTV8); test: LAP1 binders from COS7 cell lysate, primary screen, small-molecule microarray, 635/667 nm fluorescence (AID 1116); settings: COS7-hLAP1 lysate binding, 635 nm fluorescence, higher = more signal
Torsin-1A-interacting protein 1 (Homo sapiens), sequence (Q5JTV8 whole entry, looked up): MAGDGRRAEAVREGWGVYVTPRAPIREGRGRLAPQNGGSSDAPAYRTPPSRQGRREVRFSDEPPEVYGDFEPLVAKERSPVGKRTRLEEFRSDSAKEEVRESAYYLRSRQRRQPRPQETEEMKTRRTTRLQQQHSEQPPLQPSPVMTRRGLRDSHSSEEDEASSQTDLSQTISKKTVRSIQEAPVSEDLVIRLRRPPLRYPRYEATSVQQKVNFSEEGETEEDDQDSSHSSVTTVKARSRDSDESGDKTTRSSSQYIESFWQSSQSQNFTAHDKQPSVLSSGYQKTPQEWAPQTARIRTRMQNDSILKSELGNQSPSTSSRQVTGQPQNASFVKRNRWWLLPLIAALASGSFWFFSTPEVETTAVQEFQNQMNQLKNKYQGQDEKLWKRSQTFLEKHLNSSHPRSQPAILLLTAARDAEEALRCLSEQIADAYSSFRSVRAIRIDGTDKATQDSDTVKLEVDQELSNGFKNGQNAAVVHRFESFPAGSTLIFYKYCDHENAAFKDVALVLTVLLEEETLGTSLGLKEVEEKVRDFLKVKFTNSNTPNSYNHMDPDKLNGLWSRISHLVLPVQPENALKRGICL

[10] = biological target: Alpha-bungarotoxin (Bungarus multicinctus) (UniProt P60615); test: alpha-bungarotoxin binders on microarray, profiling panel, artefact control for SMM control protein annotation, biochemical, small-molecule microarray, Alexa647 label, 635/667 nm fluorescence (AID 1117); settings: alpha-BTX-A647 binding fluorescence, higher = more signal
Alpha-bungarotoxin (Bungarus multicinctus), sequence (P60615 whole entry, looked up): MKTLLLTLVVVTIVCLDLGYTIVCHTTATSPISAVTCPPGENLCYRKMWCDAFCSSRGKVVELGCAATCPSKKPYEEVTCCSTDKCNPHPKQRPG

SMILES	composite z-score [1]	z-score [2]	composite z-score [3]	composite z-score [4]	composite z-score [5]	composite z-score [6]	composite z-score [7]	composite z-score [8]	composite z-score [9]	composite z-score [10]
CC(C)C(=C=CC[C@H](O)c1cccc(OCCO)c1)CCO	0.133	0.121	-0.0916	-0.427	-0.224	-0.0165	0.201	-0.272	0.0879	0.115
Cc1cccc([C@H]2C[C@H]3C(Br)=C[C@@H]2C(=O)[C@]32CO2)c1	-0.97	-2.5	0.174	-0.206	-0.41	-0.18	-0.341	-0.0784	-0.188	0.106
CC(C)CNC(=O)[C@@H]1c2ccccc2C(=O)N(C2CCCCC2)[C@H]1c1ccc(CO)cc1	0.0857	-0.48	-0.276	0.54	1.09	-0.124	-0.153	0.313	0.875	-0.624
COCCOC(=O)N1C(=O)[C@@]2(c3cc(C#CCCO)ccc31)[C@H](c1ccccc1OCCO)N1[C@H](c3ccccc3)[C@H](c3ccccc3)OC(=O)[C@H]1[C@@H]2C(=O)N1CCCCCCC1	1.4	-2.25	0.994	2.58	1.09	0.495	1.94	2.8	3.04	2.2
O=c1cccc(-c2ccc(F)cc2)o1	-0.399	-0.228	0.55	-0.236	-0.33	-0.1	0.216	0.0416	-0.184	0.241
NC(=O)[C@H]1[C@@H]2C(=O)O[C@@H](c3ccccc3)[C@@H](c3ccccc3)N2[C@@H](c2ccc(O)cc2)[C@]12C(=O)Nc1ccccc12	-0.0092	-0.449	-0.194	-0.408	0.517	-0.0124	-0.214	-0.0753	-0.428	-1.15
Cc1ccccc1C(O)C1C=CC2C(=O)NC(=O)C2N1Nc1ccc(Cl)cc1Cl (stereo not given)	-0.198	-0.595	-0.345	1.95	1.13	-0.0405	0.0796	0.879	1.56	0.0072
CC(C)[Si]1(C(C)C)OCc2cc(-c3ccc(-c4ccc(Cl)c(Cl)c4)o3)nc(CCc3ccccc3)c21	-0.655	-0.826	0.198	-0.307	0.688	-0.054	-0.601	0.428	-0.395	-0.327
[N-]=[N+]=NCc1ccccc1[C@@H]1OC(c2ccc(OCCCO)cc2)=N[C@]1(Cc1ccccc1N=[N+]=[N-])C(=O)NCCN1CCOCC1	1.4	-1.66	0.466	0.969	0.0714	0.0944	-0.0289	0.597	0.495	0.446
CC(=O)NCCCC[C@@H]1NC(=O)[C@@H]2C[C@H](C(=O)NCCCCCCN)[C@H](c3cccc(OCCO)c3)N2C1=O	0.601	-0.69	-0.535	1.47	1.35	-0.0519	-0.0066	-0.153	1.79	2.15
Cc1c(NC(=O)/C(C#N)=C/c2ccccc2Cl)c(=O)n(-c2ccccc2)n1C	-0.11	0.614	0.453	1.01	-0.154	-0.0377	-0.588	-0.226	0.858	0.42
COCCOC(=O)N1C(=O)[C@@]2(c3cc(C#CCC(C(=O)OC)C(=O)OC)ccc31)[C@H](C(=O)NC[C@H](O)c1ccccc1)[C@H]1C(=O)O[C@H](c3ccccc3)[C@H](c3ccccc3)N1[C@@H]2c1ccc(O)cc1	1.37	-0.545	0.102	1.65	0.247	-0.0194	-0.0146	-0.038	1.37	0.195
COCCOC(=O)N1C(=O)[C@@]2(c3cc(C#CCCO)ccc31)[C@H](C(=O)N1CCCCCCC1)[C@H]1C(=O)O[C@H](c3ccccc3)[C@H](c3ccccc3)N1[C@@H]2c1ccccc1OCCO	1.4	-1.79	1.18	2.73	1.5	0.993	2.38	2.99	3.19	1.85
C=C(/C(=C/C[C@@H](OC(=O)c1ccncc1)c1cccc(OCCO)c1)c1cnc2ccccc2c1)C(C)C	1.08	-1.96	0.775	0.0848	0.11	0.0215	-0.0769	0.419	1.37	2.57
C=C(COC)/C(=C/C[C@H](OC(C)=O)c1cccc(OCCO)c1)c1cnc2ccccc2c1	1.4	-1.7	0.536	-0.0062	-0.892	-0.0512	-0.147	0.353	0.416	2.04
CN(C)CCCC[C@@H]1NC(=O)[C@@H]2C[C@H](C(=O)O)[C@H](c3cccc(OCCO)c3)N2C1=O	-0.927	-0.282	-0.43	-0.832	-0.238	-0.0179	-0.0793	-0.375	-0.657	-0.676
[N-]=[N+]=Nc1ccccc1C[C@]1(C(=O)NCc2ccccc2)COC(c2ccc(OCCCO)cc2)=N1	1.4	-3.22	-0.576	0.575	0.154	0.0004	-0.167	0.919	1.42	1.04
COCC(=C=CC[C@@H](O)c1ccc(OCCO)cc1)CCO	0.862	-0.766	-0.144	-0.0954	-0.102	-0.0643	0.0639	-0.197	0.506	0.0305

SMILES	composite z-score [1]	z-score [2]	composite z-score [3]	composite z-score [4]	composite z-score [5]	composite z-score [6]	composite z-score [7]	composite z-score [8]	composite z-score [9]	composite z-score [10]
CC(C)N1CC=CC23O[C@@H]4/C=C\CCCOC(=O)C4[C@H]2C(=O)N(CCCCCCO)[C@@H]3C1=O (stereo not given in full)	0.509	-0.276	-1.46	-0.954	-0.488	-0.0643	-0.346	0.345	0.881	-1.5
COc1ccc([Si](C)(C)[C@@H]2[C@@H](CC(=O)N3Cc4ccccc4C[C@H]3CO)O[C@]3(C(=O)N(c4ccccc4)c4ccccc43)[C@H]2C)cc1	1.38	-4.41	0.671	1.75	1.36	0.418	0.293	1.14	0.553	1.26
CCCCC(=O)N(CCN1CCOCC1)[C@@H]1CC(C(=O)NCCO)=C[C@H](Oc2c(I)cc(CO)cc2OC)[C@H]1O	0.33	0.282	0.653	-0.282	-0.598	-0.19	-0.358	-0.31	-0.0458	0.354
NC(=O)NCC#Cc1ccc2c(c1)[C@]1(C(=O)N2)[C@H](C(=O)N2CCN(c3ncccn3)CC2)[C@H]2C(=O)O[C@H](c3ccccc3)[C@H](c3ccccc3)N2[C@@H]1c1ccc(OCCO)cc1	1.23	-1.6	0.0996	0.756	0.514	0.0775	-0.0553	0.833	0.572	1.42
O=C1C2C=CC(C(O)c3cc(C(F)(F)F)cc(C(F)(F)F)c3)N(Nc3ccccc3F)C2C(=O)N1c1ccccc1 (stereo not given)	0.962	-2.74	-0.327	0.896	0.681	-0.043	0.957	1.97	0.985	0.383
COCCCNC(=O)[C@@]1(c2ccc([N+](=O)[O-])cc2)CC(=O)N(C(C)C)[C@@H]1c1ccc(CO)cc1	-1.48	0.198	-0.195	-1.61	-0.129	0.0559	-0.211	-0.261	1.94	1.88
O=C1OCC=C[C@H]2OC34C=CCN(c5ccc6ccccc6c5)C(=O)[C@H]3N(CCCCCO)C(=O)[C@@H]4[C@@H]12 (stereo not given in full)	0.203	-0.078	-2.05	-0.402	0.239	-0.098	0.151	0.244	1.35	-0.0602
CC(C)[C@H]1NC(=O)[C@@]23C(=O)N[C@@H](Cc4ccccc4)C2[C@H](C)[C@@]2(C)O[C@H]2C3/C=C/C/C=C\CNC(=O)[C@H](Cc2ccccc2)NC1=O (stereo not given in full)	1.33	-0.26	0.736	-0.28	-0.584	-0.158	-0.0553	-0.505	0.512	0.807
COCCOC(=O)N1C(=O)[C@@]2(c3cc(C#CCNC(N)=O)ccc31)[C@H](c1ccc(O)cc1)N1[C@H](c3ccccc3)[C@H](c3ccccc3)OC(=O)[C@H]1[C@@H]2C(=O)N1CCN(c2ncccn2)CC1	0.855	-1.3	0.315	2.03	0.762	-0.219	1.78	-0.48	1.82	1.52
CS(=O)(=O)CCOC(=O)C1=CC(CCCO)=CC(C2CC2)N(Cc2cccc(OC(F)(F)F)c2)C=C1C(=O)OCCS(C)(=O)=O (stereo not given)	1.3	-1.63	-0.022	0.238	0.478	-0.0643	-0.0243	0.576	1.9	0.0358
CCCCCN1CC=CC23O[C@@H]4C=CCOC(=O)[C@@H]4[C@H]2C(=O)N(CCO)[C@@H]3C1=O (stereo not given in full)	0.673	0.644	-0.397	-0.343	0.595	-0.172	-0.138	-0.305	0.665	-0.514
C[C@]1(C(=O)NCCN2CCOCC2)c2ccccc2C(=O)N(Cc2cc(F)cc(C(F)(F)F)c2)[C@H]1c1ccc(CO)cc1	1.38	-1.06	-1.37	-0.17	-1.02	-0.148	-0.0222	-0.41	1.88	2.4
CN(C)C(=O)[C@@]1(CCC(=O)OC(C)(C)C)N=C(c2ccc(OCCCO)cc2)O[C@H]1c1ccccc1CN=[N+]=[N-]	1.5	-1.61	-0.9	1.18	0.0572	0.0044	0.579	1.32	2.74	0.548
COC(=O)[C@@]1(Cc2ccc(F)cc2)[C@H]2c3cc(C(=O)N4CCCC4)n(C)c3C[C@H]2CN1C(=O)c1ccccc1	-0.919	-1.4	-0.917	2.5	1.11	0.122	0.0044	1.39	2.84	0.121
C=C(COC)C(=O)CC[C@H](OC(=O)c1cccnc1)c1ccc(CO)o1	-0.132	-1.05	0.879	-0.502	-0.875	-0.167	-0.214	-0.447	0.659	-0.0505
Cc1cccc([C@H]2C[C@H]3C(I)=C[C@@H]2C(=O)[C@]32CO2)c1	-0.998	-1.94	0.0047	-0.542	-0.271	-0.141	-0.345	-0.0381	-0.0258	0.132
COc1cc(NN2C(C(O)c3ccccc3)C=CC3C(=O)N(C)C(=O)C32)cc(OC)c1OC (stereo not given)	1.35	-0.928	0.222	0.533	-0.171	0.0437	0.151	0.521	0.891	0.544
